The results in this text go back to PubChem BioAssay (NCI).

Where “and” joins values, the source holds several entries; their conditions need not be identical. Equal entries are not always repeated. This is part of a sample that, as a whole, favours compounds with a hit. Of some 83,000 tested, about 20% had one in any assay.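 Results are percent growth after 48 hours of single-concentration exposure. 100 means growth as in untreated cells, lower positive values show inhibition; negative values down to -100 show cell death.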 A number with no mark means an inactive call. Calls of active or inactive are those of the source. Rule for the calls: active = growth percent below 10; inactive = the rest.

This assay has as its system HL-60(TB) leukemia. As to the kind of experiment: NCI-60 one-dose screen, 48 h (100 = growth as untreated, 0 = no growth, -100 = all killed). Conditions: 10 µM unless noted.
`ClCCn1c(CCl)nc2ccc(Cl)cc21`: the growth was -69% (active).
The figure for `O=C(NN1C(=O)CSC1c1ccc(Cl)cc1)c1[nH]c2ccc(F)cc2c1-c1ccccc1` (centres undefined) is 35.5%.
With `COc1cc(-c2cc(-c3nc4ccccc4[nH]3)[nH]n2)cc(OC)c1OC`, the growth was -22.9% (active).
Turning to `COc1ccc(Cl)cc1Nc1nc(C(F)(F)F)ccc1C(=O)N/N=C/c1cc(OC)c(OC)c(OC)c1`, the growth is -32.3% (active).
Regarding `COc1ccc(Nc2ncccc2C(=O)NCc2cn(Cc3cccc(Oc4ccccc4)c3)nn2)c(OC)c1`, the growth was 18.9%.
For `COc1ccc(-c2nsc3c2NC(=O)CC3c2ccc(Cl)cc2)cc1` (centres undefined), the growth is 80.1%.
The figure for `O=[N+]([O-])c1ccc(-c2nc(N3CCOCC3)c3c4c(sc3n2)CCCC4)cc1` is 92.2%; for `COc1cc(Nc2c(C#N)cnc3cc(OCCCN4CCN(C)CC4)c(OC)cc23)c(Cl)cc1Cl` it is 6.54% (active).
The result for `Cc1cccc(/C=C\C(=O)c2ccc(Cl)cc2)c1` reads 90.1% and 61.3%; that for `COc1ccc(/C=C2\COc3ccc(O)cc3C2=O)c(OC)c1OC`, 12.7%; that for `OC(CC(c1ccccc1)c1cccc2ccccc12)(c1ccccc1)c1ccccc1` (centres undefined), 99.1% and 101%.
The figure for `CC1=CCC2CC1C2(C)C` (centres undefined) is 105% and 92.9%; for `COC(=S)SCN(CSC(=S)OC)c1ccc(Cl)cc1` it is 90.4%; for `COCCCNC1=C(C#N)C(=O)NC(c2cccs2)S1` (centres undefined) it is 145%.
As for `CC1=C(/C=C/C(C)=C/C=C/C(C)=C/CO)C(C)(C)CCC1`, the growth was 103%.
The figure for `O=C(O)c1ccccc1Cc1ccc(F)c2ccccc12` is 98.1% and 91.1%; for `C/C(=N\O)C1(O)CCCCC1` it is 83.6%; for `CC(=O)Nc1cccc2cc(O)ccc12` it is 114% and 76.6% and 104%.
The figure for `Cc1cc(Cl)c2c(Cl)ccc(Cl)c2n1` is 96.2%.
As for `CNC(=O)c1ccc(Nc2ncc(C(F)(F)F)c(NCc3nccnc3N(C)S(C)(=O)=O)n2)cc1`, the growth is -32.1% (active).
Regarding `CCCCCCCCN=C(NCCCCCCCC)SCc1cccc2ccccc12`, the growth was -43.4% (active).
As for `N#Cc1c(NC(=O)c2cccc(Br)c2)sc2c1CCCC2`, the growth was 62.4%.
For the compound `COc1cc2c3c(c4c5ccccc5[nH]c4c2c(OC)c1OC)C(=O)N(CCN1CCOCC1)C3=O`, the growth was 69%.
The result for `Cn1cnc([N+](=O)[O-])c1Sc1ncn[nH]1` reads 105%; that for `CNc1ccc(Cl)cc1S(=O)(=O)c1ccccc1[N+](=O)[O-]`, 65.3% and 79.9%.
The figure for `OB(O)c1cccc(-c2nc3ccc4[nH]ncc4c3c3c2CCCC3)c1` is 32.6%; for `CC(=O)Oc1cc(C(=O)O)cc(OC(C)=O)c1OC(C)=O` it is 108% and 88.2%.
Regarding `COc1ncc(-c2ccc3ncnc(Nc4cccc(Cl)c4)c3c2)cc1NS(C)(=O)=O`, the growth was 19.1%.
Take `C(=N\OCCc1ccccc1)/c1ccccn1`: the growth is 99.3% and 85.5%.
The figure for `CC(=O)OCC(COC(C)=O)(COC(C)=O)COC(C)=O` is 104%; for `C=CC[N+]1(CC)CCN=C1CCCCCCCCCCCCCCCCC` (centres undefined) it is -59.5% (active); for `COc1ccc2c(c1)c(-c1noc(C(=O)c3cn(C)c4ccc(Br)cc34)n1)cn2C` it is 84.4%.
On to `O=C1c2ccccc2-c2c1c1c(=O)[nH]c3ccccc3c1n2Cc1ccccc1`, for which the growth was 73.9%.
Take `Cc1ccc(S(=O)(=O)C2=C3C(=C(c4ccccc4)c4ccccc43)CN(S(=O)(=O)c3ccc(C)cc3)C2)cc1`: the growth was 65.7%.
The figure for `Cc1cc(O)c2c(c1O)C(=O)C13C(=C2O)C(=O)C2C(O)C1C1C(O)C3C(=O)C3=C(O)c4c(O)cc(C)c(O)c4C(=O)C321` (centres undefined) is -19.7% (active); for `CC(C)OC(=O)c1ccc2[nH]c(O)c(C(=Nc3ccc(N(C)C(=O)CN4CCN(C)CC4)cc3)c3ccccc3)c2c1` it is -50.2% (active).
The result for `CN(C)c1ccc2nc3ccc(N)cc3[n+](-c3ccccc3)c2c1` reads -5.21% (active) and 4.22% (active); that for `NC(=O)c1cc2c3ccccc3ccn2c1-c1ccccc1`, -3.94% (active).
With `CCOc1ccc2[nH]c(=S)sc2c1`, the growth was 78.9%.
